According to PubChem BioAssay (NCATS):
Records with an inconclusive call do not appear. Entries that show only a call come without a potency. Active and inactive are the calls of the source. The call rests on the fitted dose curve; in most records, active means well fitted curve in the direction sought with a large enough effect; inconclusive means small, poorly fitted or top-dose-only effect, or another doubt; inactive means no such curve, though single readings can be large; an effect the other way counts as inactive or inconclusive.

Assays:
[1] = target: Aldehyde dehydrogenase, mitochondrial (Homo sapiens) (UniProt P05091); experiment: qHTS for Inhibitors of the Aldehyde Dehydrogenase Family (ALDH2) Primary screen (AID 2061308); details: ALDH2 enzyme inhibition qHTS, 1536-well; series mostly up to 56 µM; further: nearly all actives have a fitted effect of over 55% in size
[2] = target: Retinaldehyde dehydrogenase 3 (Homo sapiens) (UniProt P47895); experiment: qHTS for Inhibitors of the Aldehyde Dehydrogenase Family (ALDH1A3) Primary screen (AID 2061315); details: ALDH inhibition qHTS; series mostly up to 56 µM

Row | Structure (SMILES) | Potency [1] | Potency [2]
1 | Cc1cc2c(s1)c1cnn(Cc3ccc(C#N)cc3)c(=O)c1n2C | inactive | inactive
2 | N#Cc1nc(-c2cccc3ccccc23)oc1N | inactive | inactive
3 | O=C(OCC#CCSc1nnc(-c2ccc3ccccc3c2)o1)c1cccs1 | inactive | inactive
4 | CC(=O)Nc1sc2c(c1-c1ccc(-c3nn[nH]n3)cc1)CCNC2 | inactive | inactive
5 | c1cc(NC2CCNCC2)nc(-c2cnc3ccccn23)c1 | inactive | inactive
6 | Cc1ccc(S(=O)(=O)Nc2cccc3cccnc23)cc1 | inactive | inactive
7 | CCC(=O)NC(c1cc(Cl)c2cccnc2c1O)C(C)C (configuration not stated) | inactive | inactive
8 | Cc1cc2c(s1)c1cnn(Cc3cccc(F)c3F)c(=O)c1n2C | inactive | inactive
9 | COc1ccc(C2=Nn3c(nnc3-c3ccccc3Cl)SC2)cc1OC1CCOC1 (configuration not stated) | inactive | inactive
10 | Cc1nc(-c2ccc(S(=O)(=O)Nc3ccc(C)c(C)c3)s2)cs1 | inactive | inactive
11 | O=C(Nc1nnc(-c2ccncc2)s1)Oc1ccc2ccccc2c1 | inactive | inactive
12 | COc1ccc(C2N=C(Nc3nc4ccccc4o3)NC3=C2C(=O)CCC3)cc1 (configuration not stated) | inactive | inactive
13 | Cc1cc(N[S+](=O)([O-])c2ccc(NC(=O)Cc3ccc(Cl)c([N+](=O)[O-])c3)cc2)no1 | inactive | inactive
14 | Cc1ccc(NS(=O)(=O)c2cc3c(cc2N[C@@H](C)CO)NC(=O)CC3)cc1C | inactive | inactive
15 | Fc1cccc(CNc2ncnc3ccc(-c4ccccc4Cl)cc23)c1 | inactive | inactive
16 | O=C1c2ccccc2C(=O)N1C1CCCCC1 | inactive | inactive
